# Assay outcomes (PubChem)
# This is a sample that favours compounds with a hit; in the whole collection about 1.9% have one here.
# S1P3 antag = antagonists of human S1P3 receptor | Q99500 | CHO S1P3 NFAT-BLA reporter, FRET fluorescence, antagonist mode | inhibition, % at 4.98 µM | actives 0.27% (n = 170,000) | AID 485;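 active = inhibition above the plate cutoff, the mean inhibition of test wells on that plate plus 3 SD, cut at about 28% in these data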;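 note: cells challenged with S1P at its EC80 of 0.8 µM; blue over green emission ratio from cleaved BLA substrate after 4 h stimulation; 0% = S1P-stimulated wells and 100% = unstimulated DMSO-only wells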
# S1P4 ag = activates the human S1P4 receptor; O95977; S1P4-expressing cell line, agonist reporter assay; activation, % at 4.98 µM; actives 0.35% (n = 220,000); AID 1509; in the data active = activation above about 11%;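 note: 0% = DMSO vehicle and 100% = reference agonist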
# Target sequence (O95977 whole entry, looked up): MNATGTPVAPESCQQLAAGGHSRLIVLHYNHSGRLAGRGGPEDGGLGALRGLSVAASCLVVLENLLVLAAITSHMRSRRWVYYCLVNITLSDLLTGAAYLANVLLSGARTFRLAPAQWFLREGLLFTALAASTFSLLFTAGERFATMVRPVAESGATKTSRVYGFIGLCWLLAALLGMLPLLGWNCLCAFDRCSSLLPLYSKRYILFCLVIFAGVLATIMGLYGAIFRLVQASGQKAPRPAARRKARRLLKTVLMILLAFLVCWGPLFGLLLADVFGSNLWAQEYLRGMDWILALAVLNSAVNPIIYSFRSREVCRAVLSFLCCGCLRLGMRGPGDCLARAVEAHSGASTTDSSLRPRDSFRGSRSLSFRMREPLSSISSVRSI
# S1P4 antag = human S1P4 receptor antagonism | O95977 | S1P4-expressing cells, antagonist mode, reporter read-out | inhibition, % at 4.98 µM | actives 0.26% (n = 220,000) | AID 1510; in the data active = inhibition above about 29%;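 note: 0% = wells stimulated with agonist and 100% = vehicle wells without agonist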
# PGE2 EP2 inh = inhibitors of human EP2 prostaglandin E2 receptor; C6 glioma cells expressing human EP2, cAMP TR-FRET; cells stimulated with saturating PGE2; inhibition, % at 25 µM; AID 1422; actives 0.52% (n = 260,000);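 active = percent inhibition above 40 after rounding to a whole number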;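 note: rat C6 glioma host cells with rolipram phosphodiesterase inhibitor present; the protocol text gives 20 µM as final concentration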
# EP2 mod = modulates human prostaglandin E2 receptor EP2 signaling; induction, % at 25 µM; EP2-expressing cells, cAMP HTRF FRET, PGE2 co-stimulation; AID 940; actives 0.83% (n = 260,000);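 active = compounds whose cAMP rise, as percent of the full-agonist control response, exceeds 60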;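 note: rat C6 glioma line stably carrying human EP2 under a CMV promoter; the protocol text gives 20 µM as final concentration; 100% = response of wells given 1 µM PGE2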
# Pf gametocyte = inhibitors of late stage P. falciparum gametocyte viability | actives 0.065% (n = 150,000) | inhibition, % at 10.9 µM | P. falciparum stage V gametocytes, ATP luminescence, 24 h;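 active = inhibition above the mean plus 3 SD of compounds within the control limits, set per campaign, cut at about 38% in these data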;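 note: 0% = DMSO wells and 100% = medium only without gametocytes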
# S1P4 antag conf = human S1P4 antagonism, confirmation | shares compounds with S1P4 antag | S1P4-expressing cell line, antagonist mode, reporter read-out | inhibition, % at 4.98 µM | actives 71% (n = 520) | AID 1524; in the data active = inhibition above about 30%
# S1P1 antag = human S1P1 antagonism as S1P4 antagonist counter-screen. actives 37% (n = 520). shares compounds with S1P4 antag. cell-based S1P1 antagonist counterscreen, inhibition. inhibition, % at 4.98 µM; in the data active = inhibition above about 40%;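 note: receptor stimulated with S1P near its EC80; 0% = agonist stimulated wells and 100% = vehicle only wells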
# * = called active by the depositor; . = no result shown.
SMILES,S1P3 antag,S1P4 ag,S1P4 antag,PGE2 EP2 inh,EP2 mod,Pf gametocyte,S1P4 antag conf,S1P1 antag
Cc1ccc(C(=O)OCn2ncc(Cl)c(Cl)c2=O)cc1,.,-4,111*,15,-33,17,115*,63*
c1ccc(C2=Nn3c(nnc3-c3ccncc3)SC2)cc1,2,0,-15,.,53,.,.,.
Cc1ccc(C)c(Cn2nnc3c(=O)[nH]c(C4CCCN(C(=O)C(C)(C)C)C4)nc32)c1 (stereo not drawn),.,.,.,11,3,.,.,.
Nc1c(C(=O)O)sc2nc(-c3ccccc3)c3c(c12)CCCC3,-16,1,-11,9,22,-38,.,.
CCCn1c(SCC(=O)Nc2ccc(Br)cc2)nnc1-c1ccncc1,.,.,.,16,-40,.,.,.
COc1ccc(-c2c(C)[nH]n3c(=O)cc(C(C)(C)C)nc23)cc1,.,.,.,.,14,.,.,.
O=c1c(Br)c(Br)cnn1-c1ccccc1,6,-3,112*,30,47,22,121*,48*
O=C(Oc1cccc(/C=N/Nc2nc(Nc3ccccc3)nc(N3CCOCC3)n2)c1)c1ccco1,-6,-1,38*,20,-19,.,70*,48*
COc1ccc(S(=O)(=O)N2CCC(C(=O)Nc3ccc(F)cc3F)CC2)cc1OC,.,.,.,4,-34,.,.,.
CCC(=O)N1CCN(c2ccc(NC(=O)c3ccc([N+](=O)[O-])o3)cc2)CC1,-3,-3,78*,46*,-37,2,85*,74*
Cc1ccc(C)c(C(=O)Cn2ncc(Cl)c(Cl)c2=O)c1,.,0,67*,12,21,.,116*,59*
COc1ccc(N=c2oc3ccc(Br)cc3cc2C(=O)NCC2CCCO2)cc1OC (stereo not drawn),.,.,.,7,-27,.,.,.
O=C(N/N=C/C(Br)=C/c1ccccc1)c1n[nH]c2c1CCC2,.,-2,32*,2,-6,.,46*,82*
Cc1cc(O)c(C=O)c2c1C(=O)Oc1c(CO)c(O)c3c(c1O2)C(O)OC3=O (stereo not drawn),-11,2,10,11,-9,.,.,.
CCN(CC)c1ccc(/C=N/Nc2nc3ccccc3[nH]2)cc1,11,0,37*,7,-78,-2,110*,81*
Cc1c(/C=N/Nc2nc3ccccc3[nH]2)c2ccccc2n1C,19,-2,32*,16,-101,2,108*,52*
CN(C)/N=C/C=C1\CC/C(=C\c2ccc(Br)cc2)C1=O,.,-1,30*,.,-12,.,11,13
COc1cc(C(=O)NCc2nnc(SCC(=O)Nc3cc(C)on3)o2)cc(OC)c1OC,9,0,-6,14,0,.,.,.
CCc1ccccc1NC(=O)CN(C)C(=O)Cn1ncc(Cl)c(Cl)c1=O,1,2,38*,9,8,-5,107*,57*
O=C(c1ccccc1)n1c(=O)oc2ccccc21,.,.,.,12,44,.,.,.
CC(=O)n1cc(N(C(=O)CCl)c2ccccc2)c2ccccc21,13,0,42*,4,4,7,100*,40
CCCc1[nH]nc2c1C(c1ccnc3ccccc13)C(C#N)=C(N)O2 (stereo not drawn),.,.,.,5,-31,.,.,.
O=S(=O)(c1ccc(Br)c2nsnc12)N1CCOCC1,19,1,79*,13,-28,5,39*,36
O=C(NCc1cccnc1)/C(=C\c1ccc(-c2ccc(Br)cc2)o1)S(=O)(=O)c1ccccc1,22,1,52*,7,8,-12,106*,64*
COc1ccc(N=c2oc3c(OC)cccc3cc2C(=O)NCc2ccco2)cc1OC,-42,-1,-8,16,15,.,.,.
CC(C)c1nnc(NC(=O)CCS(=O)(=O)c2nc(-c3cccs3)cc(C(F)(F)F)n2)s1,-3,-2,50*,15,4,.,109*,54*
CCOC(=O)N1C/C(=C\c2ccccc2)C(=O)/C(=C/c2ccccc2)C1,17,-1,43*,13,-22,.,116*,-24
CCOC(=O)c1ccc(NC(=O)Cn2ncc(Cl)c(Cl)c2=O)cc1,-5,-2,37*,16,-45,-6,123*,78*
c1ccc(-c2nnc(CN3CCN(C(c4ccccc4)c4ccccc4)CC3)o2)cc1,-21,0,68*,10,61*,.,28,32
